Out of some 420,000 compounds screened, about 50,000 (12%) were called active. Not shown: some 26% with an inconclusive outcome. The full list was thinned out, with actives kept by preference. Values without a mark were called inactive. Calls come from the whole dose curve; as a rule, active = well fitted inhibition curve with a large enough effect; inconclusive = small, poorly fitted or top-dose-only effect; inactive = flat fitted curve, though single readings scatter.
Assay: qHTS for Inhibitors of human tyrosyl-DNA phosphodiesterase 1 (TDP1): qHTS in cells in presence of CPT; note: nearly all actives have a fitted effect of over 55% in size
Settings: chicken DT40 Tdp1-/-;hTDP1 cells + 20 nM CPT, ATP luminescence, 48 h; series mostly up to 46.2 µM; activity change, negative = growth inhibition: at the top concentration
In short: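 Cell growth measured by CellTiter-Glo luminescence after a minimum 48 h, 37 C compound exposure with 20 nM CPT in Tdp1-knockout DT40 cells stably expressing hTDP1, seeded 400/well; qHTS titration format.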
% is set by controls: 0 for no effect and ±100 for the full control effect; potency is the fitted concentration of half-maximal effect.

Compound	activity change, negative = growth inhibition [%]	Potency
CCNC(=O)C1(C)CCN(C(=O)c2ccccc2)C1 (centres undefined)	-20.3	
CCCCC(CCCC)c1ccc(C=Nc2ccc(/C=C/c3ccnc4ccccc34)cc2)cc1		17.8 µM (active)
CN1CCN(S(=O)(=O)c2cccc(C(=O)O)c2)CC1	2.72	
CCOc1ccc(/C(O)=C2/C(=O)C(=O)N(Cc3cccnc3)C2c2ccc(N(C)C)cc2)c(C)c1 (centres undefined)	-2.62	
COc1ccc(C(=O)Nc2ccccc2C(=O)NCc2ccco2)cc1	-23.2	
Cc1cc(=O)[nH]c(N/N=C/c2ccc3c(c2)OCCO3)n1	-4.75	
CCCCNC(=O)OC1CC2CC1[C@H]1CCCCN1C2=O (some centres undefined)	3.61	
Cc1cc(NC(=O)CSc2nc(C(C)C)nc3sc4c(c23)CCC(C)C4)no1 (centres undefined)		18.4 µM (active)
CCC(Oc1ccccc1)C(=O)OCC(=O)Nc1c(C)nn(-c2ccccc2)c1C (centres undefined)	5.19	
O=C(NCCO)c1cccc(-c2cccc3nccn23)c1	8.69	
COc1nc(-c2ccc(Cl)cc2)ccc1-c1noc(-c2cccs2)n1	2.91	
O=C(CN1CCN(c2cccc(Cl)c2)CC1)Nc1ccc(S(=O)(=O)N2CCOCC2)cc1		20.6 µM (active)
O=C(Nc1ccccc1N1CCCCC1)c1cccc(F)c1	-28.7	
COC(=O)c1c(NC(=O)C(=O)N2CCCCC2)sc2c1CC(C)(C)OC2	-21.8	
COc1ccc(-c2cc(C(F)(F)F)nc(SCC(=O)Nc3ccc4c(c3)OCO4)n2)cc1OC	2.49	
Cc1ccc(-c2onc(C)c2C)cc1S(=O)(=O)Nc1ccccn1	-17.1	
COc1ccc(S(=O)(=O)Nc2ccc3oc(C)c(C(C)=O)c3c2)cc1		3.26 µM (active)
CCOc1ccc(CCNC(=O)COC(=O)CCS(=O)(=O)c2ccc(C)cc2)cc1OCC	-9.18	
CCOC(=O)[C@]12CCCC=C1N(CCC1=CCCCC1)C(=O)[C@H](CC(=O)N1CCCCC1)C2		7.31 µM (active)
CCN(c1ccccc1)S(=O)(=O)c1ccc(NC(=O)C(C)(C)C)cc1	-28.5	
O=C1c2ccccc2S(=O)(=O)N1Cc1c(F)cccc1Cl	-12.9	
COC(=O)c1sc(C(F)(F)F)c(-c2ccccc2)c1S(=O)(=O)N(C)C	3.15	
O=C(C[C@@H]1C/C=C\CCC(=O)OC[C@@H]2CCCN2C1=O)NCCO	0.104	
COC(=O)COc1cccc2c(=O)n(CC(=O)NCc3ccccc3)ccc12		1.84 µM (active)
CCOC(=O)N1CCN(Cc2nnc(-c3ccccc3Cl)o2)CC1	-24.8	

Compound	activity change, negative = growth inhibition [%]	Potency
COc1cccc(/C=N\Nc2nncc(-c3ccccc3)n2)c1	-0.484	
COc1ccc(S(=O)(=O)N2CCN(CC(=O)N3CCOCC3)CC2)cc1OC	0.861	
COc1ccc(-c2cc(=O)oc3cc(OCC(=O)N(C)C4CCS(=O)(=O)C4)ccc23)cc1 (centres undefined)	-10.4	
COc1ccc(/C(N)=N/OC(=O)CCCc2ccccc2)cc1	4.34	
Cc1cc(C(=O)Nc2cccc(C(F)(F)F)c2)c2c(C)nn(-c3cccc(F)c3)c2n1		18.4 µM (active)
CCOc1ccc(C(=O)Nc2ccc(S(=O)(=O)NCC3CCCO3)cc2)cc1OCC (centres undefined)	-12.9	
O=C(O)C(c1ccccc1)N1C(=O)/C(=C\c2ccc(-c3cccc(Cl)c3)o2)SC1=S (centres undefined)	-2.25	
Cc1ccc(CNC(=O)Cn2cnc(S(=O)(=O)N3CCCCC3)c2)o1	-4.28	
Cc1ccccc1NC(=O)CSC1=NCCN1	-29.2	
CC(=O)Nc1ccc(S(=O)(=O)N2CCCC2C(=O)O)cc1 (centres undefined)	6.9	
Cc1ccc(NC(=O)C(C)OC(=O)Cc2c[nH]c3ccccc23)cc1S(=O)(=O)N1CCOCC1 (centres undefined)	-26.8	
CC(=O)Nc1cc(-c2ccccc2F)cn2c(-c3cccc(C(F)(F)F)c3)cnc12	-101	
O=S(=O)(c1ccc(Cl)s1)N1CCC2(CC1)OCCO2	7.46	
COc1ccccc1CCNC(=O)C1CCN(C(=O)/C=C/c2ccccc2)CC1	5.89	
O=C(NNS(=O)(=O)c1ccc(F)cc1)C1CCCCC1	2.3	
Cc1nc2sc3c(c2c(=O)n1NC(=O)CCl)CCCC3	17.3	
COc1ccc(NC(=O)C2CCC(CNS(=O)(=O)c3csc(C(N)=O)c3)CC2)cc1OC (centres undefined)	-4.23	
Cc1cccc2[nH]c(CN(C)C(=O)C3CCC(=O)N(CCc4ccccc4)C3)nc12 (centres undefined)	-9.24	
O=C(CSc1nc(C2CC2)nc2ccccc12)Nc1cccc(O)c1	-16.6	
Cc1ccc(S(=O)(=O)N(C)C2(C)CCS(=O)(=O)C2)cc1 (centres undefined)	-24.8	
Cc1ccc2nc(-c3ccncc3)cc(C(=O)Nc3ccc4c(c3)OCCO4)c2c1		18.4 µM (active)
Cc1ccnc(NC(=O)c2ccc(Cl)c([N+](=O)[O-])c2)c1	-10.8	
COc1ccc(CCc2nc(-c3cccs3)no2)cc1	4.51	
Nc1cc2c(cc1Br)-c1ccc(F)cc1C2=O	-14.1	

— PubChem BioAssay AID686979 (National Center for Advancing Translational Sciences (NCATS), 2013)
